# Source: PubChem BioAssay (EPA / NIEHS)
# Results filed as inconclusive are left out. The source made the active and inactive calls. The calls were made as follows, unless noted: active = hit-call score of the fitted dose curve at least 0.9, where 1 is the maximum; inconclusive = response in the unintended direction; inactive = score below 0.9.
# Tests used:
# [1] = biological target: human Peripheral-type Benzodiazepine Receptor (PBR), TSPO (gene 706) (UniProt P30536); experiment: NVS_MP_hPBR: NovaScreen (NVS) Membrane Protein Assay for human Peripheral-type Benzodiazepine Receptor (PBR) (AID 2283331);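 also: hits reduce radioligand binding relative to DMSO baseline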
# Procedure, shortened: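 Cell-free radioligand displacement, human colonic membranes, 1 h exposure. Filter radiodetection read-out. Single-concentration duplicates (25 uM), then concentration-response for actives; DMSO negative control.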
# [2] = biological target: Sodium channel protein type 1 subunit alpha (Rattus norvegicus) (UniProt P04774); experiment: NVS_IC_rNaCh_site2: NovaScreen (NVS) Ion Channel Assay for rat Sodium Channel, Site 2 (NaCh) (AID 2283322);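 also: hit means loss of radioligand binding signal relative to DMSO so AC50 marks displacement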
# Procedure, shortened: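 Initial duplicate single-point testing at 25 uM, followed by concentration-response runs for actives. Binding of radioligand to rat forebrain membranes quantified after 1 h via filter-based radiodetection.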
# [3] = biological target: rat Gamma-Aminobutyric Acid Type A Receptor, Non-Selective (GABAR-NonSelective), Gabra1 (gene 29705) (UniProt P62813); experiment: NVS_LGIC_rGABAR_NonSelective: NovaScreen (NVS) Ligand-Gated Ion Channel Assay for rat Gamma-Aminobutyric Acid Type A Receptor, Non-Selective (GABAR-NonSelective) (AID 2283326)
# Procedure, shortened: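 Compounds were first screened in duplicate at 25 uM, with actives run as singleton concentration series (max 50 uM). Binding of a radioligand to rat whole-brain GABA-A preparation was measured by filtration and scintillation counting after 1 h, DMSO baseline.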
# [4] = biological target: rat Neonicotinoid receptor (NNR), Chrna7 (gene 25302) (UniProt Q05941); experiment: NVS_LGIC_rNNR_BungSens: NovaScreen (NVS) Ligand-Gated Ion Channel Assay for rat Neonicotinoid receptor (NNR) (AID 2283315)
# Procedure, shortened: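 Rat cortical membrane preparation incubated 2.5 h with tritiated or iodinated radioligand and test chemical. Bound radioactivity was filtered and counted by scintillation, and displacement was analysed against DMSO.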
# [5] = biological target: rat Vasopressin 1 Receptor (V1), Avpr1a (gene 25107) (UniProt P30560); experiment: NVS_GPCR_rV1: NovaScreen (NVS) G Protein-Coupled Receptor Assay for rat Vasopressin 1 Receptor (V1) (AID 2283316)
# Procedure, shortened: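 Concentration-response up to 50 uM for chemicals passing a threshold such as 30% inhibition in an initial duplicate 25 uM screen. Displacement of radioligand from rat liver membranes measured after 1.5 h by filtration and scintillation.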
# [6] = biological target: rat Glutamate, AMPA Site (AMPA), Gria1 (gene 50592) (UniProt P19490); experiment: NVS_LGIC_rAMPA: NovaScreen (NVS) Ligand-Gated Ion Channel Assay for rat Glutamate, AMPA Site (AMPA) (AID 2283324)
# Procedure, shortened: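 Screening at 25 uM in duplicate preceded concentration series reaching 50 uM for qualifying compounds. Radioligand displacement on rat forebrain membranes, 1 h, filter-based scintillation readout; reduced binding relative to DMSO.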
# [7] = biological target: rat Glutamate, NMDA Agonist Site (GluNMDA), Grin1 (gene 24408) (UniProt P35439); experiment: NVS_LGIC_rGluNMDA_Agonist: NovaScreen (NVS) Ligand-Gated Ion Channel Assay for rat Glutamate, NMDA Agonist Site (GluNMDA) (AID 2283327)
# Procedure, shortened: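 Radioligand displacement at the agonist site on rat forebrain membrane preparations, read by filter scintillation after 1 h. Chemicals were first run at 25 uM in duplicate; those passing threshold were titrated to a 50 uM maximum.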
# [8] = biological target: human Constitutive Androstane Receptor (CAR), NR1I3 (gene 9970) (UniProt Q14994); experiment: NVS_NR_hCAR_Agonist: NovaScreen (NVS) Nuclear Receptor Binding Assay for human Constitutive Androstane Receptor Agonism (CAR) (AID 2283328)
# Procedure, shortened: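 Actives from a 25 uM duplicate screen were retested in singleton concentration series to 50 uM max. Biochemical TR-FRET assay on extracted CAR protein measured 1 h post-dose, with signal increase over DMSO control.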
# [9] = NVS_IC_rCaBTZCHL: NovaScreen (NVS) Ion Channel Assay for Calcium Channel, Type L, Benzothiazepine Site (CaBTZCHL) (AID 2283337)
# Procedure, shortened: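 Rat cortical membrane preparation, cell-free. Radioligand displaced by test chemical; 1.5 h incubation; filtration, scintillation count. DMSO = negative control/baseline. Primary: duplicate, 25 uM; secondary: concentration series.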
# [10] = biological target: human Serotonin, 5-Hydroxytryptamine Receptor 3 (5HT3), HTR3A (gene 3359) (UniProt P46098); experiment: NVS_LGIC_h5HT3: NovaScreen (NVS) Ligand-Gated Ion Channel Assay for human Serotonin, 5-Hydroxytryptamine Receptor 3 (5HT3) (AID 2283325)
# Procedure, shortened: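 Initially tested at 25 uM in duplicate, then up to 50 uM in concentration-response for actives, compounds competed with a radioligand for HEK293-derived human 5-HT3 receptor. Bound counts were measured by filtration and scintillation at 1 h; loss of signal versus DMSO.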
# [11] = biological target: rat Peripheral-type Benzodiazepine Receptor (PBR), Tspo (gene 24230) (UniProt P16257); experiment: NVS_MP_rPBR: NovaScreen (NVS) Membrane Protein Assay for rat Peripheral-type Benzodiazepine Receptor (PBR) (AID 2283335)
# Procedure, shortened: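 Single-concentration duplicate screening at 25 uM preceded concentration-series retesting of actives. Binding of a specific radioligand to rat kidney membrane PBR was read by filtration radiodetection after 1 h, with plate-wise positive and negative controls.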
# [12] = biological target: Voltage-gated inwardly rectifying potassium channel KCNH2 (Homo sapiens) (UniProt Q12809); experiment: NVS_IC_hKhERGCh: NovaScreen (NVS) Ion Channel Assay for human Potassium Channel ERG (KhERGCh) (AID 2283333)
# Procedure, shortened: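 Membranes from CHO cells expressing human ERG; displacement of radioligand measured by filtration and scintillation after 0.75 h. Single-concentration duplicate screen at 25 uM, then concentration-response for actives; DMSO baseline.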
# [13] = test system: NCBI gene 24521; experiment: NVS_IC_rKATPCh: NovaScreen (NVS) Ion Channel Assay for rat Potassium Channel, ATP-Sensitive (KATPCh) (AID 2283319)
# Procedure, shortened: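 Primary duplicate screen at 25 uM, then singleton concentration series to 50 uM maximum, in a rat cortex membrane radioligand displacement assay. Binding measured by filtration and scintillation 2 h post-dose; DMSO baseline.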
# [14] = biological target: bovine Gamma-Aminobutyric Acid Type A Receptor BDZ, alpha 5 site (GABARa5), GABRA5 (gene 523515) (UniProt Q08E50); experiment: NVS_LGIC_bGABARa5: NovaScreen (NVS) Ligand-Gated Ion Channel Assay for bovine Gamma-Aminobutyric Acid Type A Receptor BDZ, alpha 5 site (GABARa5) (AID 2283323)
# Procedure, shortened: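 Tested first in duplicate at a single 25 uM, with hits re-run in concentration series to a 50 uM maximum. Bovine hippocampal membranes; specific radioligand displacement measured by filter scintillation counting 1 hr post-dose.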
# [15] = biological target: rat Opioid Receptor, Non-selective Binding, Oprm1 (gene 25601) (UniProt P33535); experiment: NVS_GPCR_rOpiate_NonSelective: NovaScreen (NVS) G Protein-Coupled Receptor Assay for rat Opioid Receptor, Non-selective Binding (AID 2283318)
# Procedure, shortened: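 Filter-based radioligand displacement using rat forebrain membrane preparations, measured 1.5 h post-dosing. Single-concentration duplicate screen at 25 uM, follow-up in concentration series; activity taken as signal loss relative to DMSO.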
# [16] = NVS_IC_rCaDHPRCh_L: NovaScreen (NVS) Ion Channel Assay for rat Calcium Channel, Type L, Dihydropyridine Site (CaDHPRCh_L) (AID 2283320)
# Procedure, shortened: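 Rat cortex membrane preparation; dihydropyridine-site radioligand displacement read 1 h post-dose by filtration and scintillation. Primary single-point screen 25 uM in duplicate, then concentration series to 50 uM maximum; DMSO as negative control.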
# [17] = biological target: human Androgen Receptor (AR), AR (gene 367) (UniProt P10275); experiment: NVS_NR_hAR: NovaScreen (NVS) Nuclear Receptor Binding Assay for human Androgen Receptor (AR) (AID 2283332)
# Procedure, shortened: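 LnCAP cell-free extract; radioligand displacement read by scintillation counting after 20 h. Primary screen single concentration 25 uM in duplicate, actives then run as concentration series; loss-of-signal fitted relative to DMSO baseline.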
# [18] = biological target: Glutamate receptor ionotropic, kainate 1 (Rattus norvegicus) (UniProt P22756); experiment: NVS_IC_rKAR: NovaScreen (NVS) Ion Channel Assay for rat Kainic Acid Receptors (KAR) (AID 2283334; active = hit-call score of the fitted dose curve at least 0.9, where 1 is the maximum; inactive = score below 0.9)
# Procedure, shortened: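 Rat forebrain membrane preparation incubated 1 h with radioligand and test chemical; bound signal read by filtration and scintillation. Single-concentration screen at 25 uM, then concentration series to 50 uM maximum.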
# [19] = biological target: rat Thyrotropin Releasing Hormone Receptor (TRH), Trhr (gene 25570) (UniProt Q01717); experiment: NVS_GPCR_rTRH: NovaScreen (NVS) G Protein-Coupled Receptor Assay for rat Thyrotropin Releasing Hormone Receptor (TRH) (AID 2283329);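 also: hit means lower bound tracer signal versus DMSO baseline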
# Procedure, shortened: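 Test compounds are screened at 25 uM in duplicate against radioligand binding in rat forebrain membranes, with active pairs followed up over a concentration range. Detection uses filter-based radiodetection after a 4 h exposure.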
# [20] = biological target: Small conductance calcium-activated potassium channel protein 1 (Rattus norvegicus) (UniProt P70606); experiment: NVS_IC_rKCaCh: NovaScreen (NVS) Ion Channel Assay for rat Potassium Channel, Ca2+ Act., VI (KCaCh) (AID 2283336)
# Procedure, shortened: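 Filter-based scintillation counting of radioligand bound to rat forebrain membrane preparations, measured 1 h after compound addition. Primary screen used 25 uM in duplicate, with concentration-response follow-up; signal decrease relative to DMSO marks activity.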
# rat Neonicotinoid receptor (NNR), Chrna7 (gene 25302), sequence (Q05941 whole entry, looked up): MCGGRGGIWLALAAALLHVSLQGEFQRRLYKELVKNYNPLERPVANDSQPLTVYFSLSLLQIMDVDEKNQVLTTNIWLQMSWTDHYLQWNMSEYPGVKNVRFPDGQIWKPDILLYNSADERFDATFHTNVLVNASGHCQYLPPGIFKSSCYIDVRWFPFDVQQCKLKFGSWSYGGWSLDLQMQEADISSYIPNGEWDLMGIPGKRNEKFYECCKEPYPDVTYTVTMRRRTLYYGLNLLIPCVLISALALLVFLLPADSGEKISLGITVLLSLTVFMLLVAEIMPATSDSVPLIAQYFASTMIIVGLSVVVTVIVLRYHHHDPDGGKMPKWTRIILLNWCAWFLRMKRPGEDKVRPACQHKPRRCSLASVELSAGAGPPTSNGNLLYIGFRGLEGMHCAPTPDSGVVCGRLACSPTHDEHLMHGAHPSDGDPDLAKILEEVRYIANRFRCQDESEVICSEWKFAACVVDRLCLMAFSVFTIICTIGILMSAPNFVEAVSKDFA
# human Constitutive Androstane Receptor (CAR), NR1I3 (gene 9970), sequence (Q14994 whole entry, looked up): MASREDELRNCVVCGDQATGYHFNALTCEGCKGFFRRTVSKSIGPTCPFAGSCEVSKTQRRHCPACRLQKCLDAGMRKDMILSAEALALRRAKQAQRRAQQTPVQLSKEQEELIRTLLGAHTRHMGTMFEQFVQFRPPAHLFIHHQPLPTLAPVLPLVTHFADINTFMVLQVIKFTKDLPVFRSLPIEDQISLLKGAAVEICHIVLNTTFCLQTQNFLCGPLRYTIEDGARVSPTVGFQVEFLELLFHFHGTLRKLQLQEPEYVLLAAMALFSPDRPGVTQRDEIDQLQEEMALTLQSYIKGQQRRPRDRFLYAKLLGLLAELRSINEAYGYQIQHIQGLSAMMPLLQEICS
# bovine Gamma-Aminobutyric Acid Type A Receptor BDZ, alpha 5 site (GABARa5), GABRA5 (gene 523515), sequence (Q08E50 whole entry, looked up): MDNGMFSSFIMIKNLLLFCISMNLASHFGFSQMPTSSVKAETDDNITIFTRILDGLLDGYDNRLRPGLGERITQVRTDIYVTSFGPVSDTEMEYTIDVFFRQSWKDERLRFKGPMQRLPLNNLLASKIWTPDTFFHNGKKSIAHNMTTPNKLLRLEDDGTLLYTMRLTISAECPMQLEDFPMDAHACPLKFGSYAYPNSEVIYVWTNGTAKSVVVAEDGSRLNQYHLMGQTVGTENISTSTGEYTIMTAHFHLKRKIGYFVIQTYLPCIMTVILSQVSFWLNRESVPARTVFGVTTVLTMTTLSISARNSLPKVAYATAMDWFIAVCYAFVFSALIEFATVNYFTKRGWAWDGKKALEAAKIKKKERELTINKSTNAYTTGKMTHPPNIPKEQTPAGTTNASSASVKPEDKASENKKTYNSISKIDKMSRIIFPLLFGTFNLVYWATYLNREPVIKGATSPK
# Small conductance calcium-activated potassium channel protein 1 (Rattus norvegicus), sequence (P70606 whole entry, looked up): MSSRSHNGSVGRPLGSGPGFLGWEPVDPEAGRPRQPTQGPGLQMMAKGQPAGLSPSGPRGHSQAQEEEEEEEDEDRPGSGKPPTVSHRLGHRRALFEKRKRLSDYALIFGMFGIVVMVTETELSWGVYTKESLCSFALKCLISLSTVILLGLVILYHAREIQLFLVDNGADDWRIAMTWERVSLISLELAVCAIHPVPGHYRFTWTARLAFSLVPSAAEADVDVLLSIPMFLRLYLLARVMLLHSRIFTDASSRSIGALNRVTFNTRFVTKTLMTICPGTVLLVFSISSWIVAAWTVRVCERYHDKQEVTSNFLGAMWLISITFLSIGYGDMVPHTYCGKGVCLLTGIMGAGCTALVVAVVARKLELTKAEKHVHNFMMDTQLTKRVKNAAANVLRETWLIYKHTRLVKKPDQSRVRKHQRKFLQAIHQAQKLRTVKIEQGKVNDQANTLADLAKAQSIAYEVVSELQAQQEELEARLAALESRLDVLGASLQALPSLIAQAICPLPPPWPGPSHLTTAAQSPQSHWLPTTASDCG
# rat Opioid Receptor, Non-selective Binding, Oprm1 (gene 25601), sequence (P33535 whole entry, looked up): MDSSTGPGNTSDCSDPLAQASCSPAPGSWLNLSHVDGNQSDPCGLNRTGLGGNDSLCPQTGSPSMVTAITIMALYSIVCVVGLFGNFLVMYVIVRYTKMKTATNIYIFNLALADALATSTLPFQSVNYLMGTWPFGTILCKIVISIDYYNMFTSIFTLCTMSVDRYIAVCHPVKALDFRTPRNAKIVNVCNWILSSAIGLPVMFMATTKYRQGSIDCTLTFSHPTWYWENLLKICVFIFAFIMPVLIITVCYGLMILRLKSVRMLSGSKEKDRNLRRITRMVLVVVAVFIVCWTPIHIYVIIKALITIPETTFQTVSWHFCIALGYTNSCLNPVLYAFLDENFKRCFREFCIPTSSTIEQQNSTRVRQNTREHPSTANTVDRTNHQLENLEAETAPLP
# Voltage-gated inwardly rectifying potassium channel KCNH2 (Homo sapiens), sequence (Q12809 whole entry, looked up): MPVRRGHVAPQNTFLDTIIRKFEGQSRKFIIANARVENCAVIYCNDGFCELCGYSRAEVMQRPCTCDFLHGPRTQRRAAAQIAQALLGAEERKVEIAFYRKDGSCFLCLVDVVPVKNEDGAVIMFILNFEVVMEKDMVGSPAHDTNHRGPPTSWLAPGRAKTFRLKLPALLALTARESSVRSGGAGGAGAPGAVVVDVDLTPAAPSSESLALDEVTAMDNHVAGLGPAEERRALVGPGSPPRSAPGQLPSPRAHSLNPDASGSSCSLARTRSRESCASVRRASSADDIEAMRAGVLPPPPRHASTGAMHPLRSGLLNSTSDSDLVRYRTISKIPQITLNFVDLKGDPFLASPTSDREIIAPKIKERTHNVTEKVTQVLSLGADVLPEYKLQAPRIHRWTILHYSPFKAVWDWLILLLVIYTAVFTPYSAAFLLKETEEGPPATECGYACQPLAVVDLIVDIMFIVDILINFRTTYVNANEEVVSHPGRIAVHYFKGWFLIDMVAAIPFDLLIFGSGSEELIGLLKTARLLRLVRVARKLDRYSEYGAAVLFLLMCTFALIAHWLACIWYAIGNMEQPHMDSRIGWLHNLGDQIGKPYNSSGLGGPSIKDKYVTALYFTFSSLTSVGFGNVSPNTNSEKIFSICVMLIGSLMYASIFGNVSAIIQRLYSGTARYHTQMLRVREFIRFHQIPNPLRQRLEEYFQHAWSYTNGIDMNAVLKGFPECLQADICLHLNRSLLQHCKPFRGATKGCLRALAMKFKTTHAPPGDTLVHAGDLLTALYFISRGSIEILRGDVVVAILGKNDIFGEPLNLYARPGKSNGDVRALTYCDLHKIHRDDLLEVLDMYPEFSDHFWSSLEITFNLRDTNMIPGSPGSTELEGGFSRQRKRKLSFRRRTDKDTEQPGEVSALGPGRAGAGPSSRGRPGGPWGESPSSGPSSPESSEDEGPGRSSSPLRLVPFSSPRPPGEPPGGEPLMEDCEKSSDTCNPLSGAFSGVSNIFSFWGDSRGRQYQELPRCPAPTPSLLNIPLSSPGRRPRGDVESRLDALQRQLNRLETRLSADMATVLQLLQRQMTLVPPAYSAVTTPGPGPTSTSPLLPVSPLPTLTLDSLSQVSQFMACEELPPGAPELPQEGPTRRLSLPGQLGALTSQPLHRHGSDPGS
# rat Peripheral-type Benzodiazepine Receptor (PBR), Tspo (gene 24230), sequence (P16257 whole entry, looked up): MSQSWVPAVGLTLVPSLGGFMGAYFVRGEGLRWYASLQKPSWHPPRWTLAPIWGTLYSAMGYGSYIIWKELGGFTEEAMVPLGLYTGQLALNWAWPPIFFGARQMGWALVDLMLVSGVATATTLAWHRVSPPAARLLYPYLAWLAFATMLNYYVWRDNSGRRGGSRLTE
# rat Glutamate, AMPA Site (AMPA), Gria1 (gene 50592), sequence (P19490 whole entry, looked up): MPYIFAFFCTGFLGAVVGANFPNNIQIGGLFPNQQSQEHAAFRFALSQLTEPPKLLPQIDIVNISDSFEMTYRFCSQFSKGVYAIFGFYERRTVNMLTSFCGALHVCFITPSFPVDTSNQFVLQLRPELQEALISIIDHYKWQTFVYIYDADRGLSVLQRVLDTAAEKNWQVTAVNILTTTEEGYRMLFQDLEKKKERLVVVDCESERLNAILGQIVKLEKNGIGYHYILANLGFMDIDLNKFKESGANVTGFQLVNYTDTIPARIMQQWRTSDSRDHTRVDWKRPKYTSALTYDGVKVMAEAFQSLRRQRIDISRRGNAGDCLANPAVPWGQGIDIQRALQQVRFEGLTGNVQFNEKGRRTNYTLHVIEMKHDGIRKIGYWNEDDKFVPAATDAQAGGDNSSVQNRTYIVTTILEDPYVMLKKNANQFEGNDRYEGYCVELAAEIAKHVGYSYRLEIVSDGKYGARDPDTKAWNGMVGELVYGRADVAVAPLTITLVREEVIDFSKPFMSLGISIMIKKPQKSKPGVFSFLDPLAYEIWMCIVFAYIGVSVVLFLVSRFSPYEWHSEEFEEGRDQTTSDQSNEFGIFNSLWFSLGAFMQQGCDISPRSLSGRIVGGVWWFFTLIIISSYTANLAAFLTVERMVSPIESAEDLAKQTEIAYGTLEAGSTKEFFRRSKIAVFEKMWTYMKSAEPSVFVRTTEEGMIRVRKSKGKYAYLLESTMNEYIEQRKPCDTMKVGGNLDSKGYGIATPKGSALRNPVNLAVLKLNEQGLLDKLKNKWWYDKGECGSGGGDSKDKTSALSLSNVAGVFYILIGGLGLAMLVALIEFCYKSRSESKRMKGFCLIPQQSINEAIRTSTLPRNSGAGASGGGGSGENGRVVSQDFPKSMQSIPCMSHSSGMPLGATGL
# rat Gamma-Aminobutyric Acid Type A Receptor, Non-Selective (GABAR-NonSelective), Gabra1 (gene 29705), sequence (P62813 whole entry, looked up): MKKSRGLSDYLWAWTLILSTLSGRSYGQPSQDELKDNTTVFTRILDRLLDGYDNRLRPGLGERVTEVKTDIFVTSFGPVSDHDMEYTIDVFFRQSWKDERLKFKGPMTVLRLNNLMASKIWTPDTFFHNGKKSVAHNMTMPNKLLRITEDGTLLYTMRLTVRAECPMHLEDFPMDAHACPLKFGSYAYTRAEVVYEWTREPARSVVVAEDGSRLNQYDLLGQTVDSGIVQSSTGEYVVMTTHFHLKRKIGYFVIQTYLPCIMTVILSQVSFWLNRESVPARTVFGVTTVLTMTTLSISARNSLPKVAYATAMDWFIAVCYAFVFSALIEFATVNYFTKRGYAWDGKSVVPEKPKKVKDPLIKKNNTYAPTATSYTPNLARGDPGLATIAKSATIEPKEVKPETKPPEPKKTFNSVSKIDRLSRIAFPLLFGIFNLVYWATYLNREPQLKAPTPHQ
smiles,measurement,setting,value
C[C@@H](Oc1ccc(CNC(=O)c2cccnc2Oc2ccc3c(c2)OCO3)c(F)c1)C(=O)O,AC50,[1],20.8 µM (active)
c1ccc2cc3ccccc3cc2c1,outcome,[1],inactive
NC(=O)N1c2ccccc2C=Cc2ccccc21,outcome,[2],inactive
same,AC50,[3],4.66 µM (active)
CCCCCCCCCC,outcome,[4],inactive
same,AC50,[5],25 µM (active)
same,outcome,[2],inactive
same,outcome,[6],inactive
same,outcome,[7],inactive
COc1cc(C(C)C)c2c(c1)S(=O)(=O)N(COc1cc(=O)n3cccc(OCCN4CCCCC4)c3n1)C2=O,outcome,[4],inactive
same,AC50,[2],4.01 µM (active)
same,outcome,[8],inactive
same,AC50,[9],3.14 µM (active)
CCN(CC)C(=S)SSC(=S)N(CC)CC,AC50,[5],15.6 µM (active)
same,outcome,[6],inactive
same,outcome,[10],inactive
same,AC50,[1],3.21 µM (active)
same,AC50,[11],0.31 µM (active)
CCCCCCCCCCCCCCCCOS(=O)(=O)O,AC50,[10],17.3 µM (active)
COCc1nnc(-c2ccc[n+]([O-])c2)n1-c1c(Cl)c(Cl)cc2[nH]c(=O)c(=O)[nH]c12,AC50,[6],12.6 µM (active)
CCCCN1C(=O)[C@@H]([C@H](O)C2CCCCC2)NC(=O)C12CCN(Cc1ccc(Oc3ccc(C(=O)O)cc3)cc1)CC2,outcome,[12],inactive
CCCCCCCCN(C)C,outcome,[9],inactive
O=C(O)[C@H](O)[C@@H](O)C(=O)O,outcome,[13],inactive
CCOc1ccc2[nH]cc(C(=O)NCc3ccccc3)c(=O)c2n1,AC50,[14],0.0253 µM (active)
same,outcome,[3],inactive
C=CCc1cc(S(=O)(=O)c2ccc(O)c(CC=C)c2)ccc1O,AC50,[15],13.1 µM (active)
same,AC50,[16],8.51 µM (active)
same,AC50,[2],22.5 µM (active)
same,AC50,[17],6.16 µM (active)
same,outcome,[18],inactive
same,outcome,[9],inactive
c1ccc(C(O[C@@H]2CCCN(CCc3ccc4c(c3)OCO4)C2)c2ccccc2)cc1,outcome,[4],inactive
same,AC50,[15],2.71 µM (active)
same,AC50,[16],6.43 µM (active)
same,AC50,[2],0.832 µM (active)
same,outcome,[14],inactive
same,outcome,[12],inactive
same,outcome,[11],inactive
same,AC50,[9],0.428 µM (active)
CCCC(CCC)C(=O)O,outcome,[3],inactive
OCC(CO)(CO)CO,outcome,[19],inactive
OC(CCl)CCl,AC50,[3],4.96 µM (active)
OCc1ccccc1,outcome,[20],inactive
O=c1[nH]cnc2c1ncn2[C@H]1CC[C@@H](CO)O1,outcome,[10],inactive
CC(C)C(=O)Nc1ccc([N+](=O)[O-])c(C(F)(F)F)c1,outcome,[1],inactive
same,AC50,[11],4.95 µM (active)
same,outcome,[9],inactive
Cc1ncc([C@@H](CCCCCCc2ccc3c(n2)NCCC3)CC(=O)O)cn1,AC50,[15],25 µM (active)
CCc1cccc(CC)c1N,outcome,[6],inactive
CCn1nc(C)c2c1C(=O)NCC(c1ccc(O)cc1)=N2,outcome,[15],inactive
same,outcome,[13],inactive
same,outcome,[16],inactive
same,outcome,[2],inactive
same,outcome,[10],inactive
same,outcome,[7],inactive
same,outcome,[9],inactive
OC[C@H]1O[C@@](CO)(O[C@H]2O[C@H](CO)[C@@H](O)[C@H](O)[C@H]2O)[C@@H](O)[C@@H]1O,outcome,[12],inactive
same,outcome,[18],inactive
c1ccc2c(c1)-c1cccc3c1c-2cc1ccccc13,outcome,[10],inactive
CCCOc1ccc(S(=O)(=O)N2CCN(CC)CC2)cc1-c1nc2c(CC)n(Cc3ccccn3)nc2c(=O)[nH]1,outcome,[14],inactive
O=S(=O)(O)c1ccc(N=Nc2c(O)ccc3cc(S(=O)(=O)O)ccc23)cc1,AC50,[12],12.3 µM (active)
same,outcome,[18],inactive
O=C1CN(N=Cc2ccc([N+](=O)[O-])o2)C(=O)N1,outcome,[6],inactive
same,outcome,[10],inactive
OCCOCCOCCO,outcome,[6],inactive
same,outcome,[8],inactive
Cc1nccn1-c1ccc(Sc2cccc(C3(C(N)=O)CCOCC3)c2)cc1,outcome,[15],inactive
same,AC50,[2],17.7 µM (active)
same,outcome,[9],inactive
Cc1nc(-c2ccccn2)ncc1C(=O)Nn1cc(C)c2cc(F)ccc21,outcome,[8],inactive
same,outcome,[20],inactive
Cc1ccc(S(=O)(=O)NC(=O)NN2CCCCCC2)cc1,AC50,[13],3.58 µM (active)
O=C(O)c1cccc(C(=O)O)c1,outcome,[13],inactive
CC1(C)C(=O)N(Cl)C(=O)N1Cl,outcome,[20],inactive
O=C(O)c1cccc(C[C@@H]2COc3ccc(OCc4nc5cc(F)ccc5s4)cc3[C@@H]2O)c1,outcome,[18],inactive
COc1cc2c(c(OC)c1OC)-c1ccc(OC)c(=O)cc1[C@@H](NC(C)=O)CC2,outcome,[18],inactive
